In experiment [1] the target is Sphingosine kinase 1 (Homo sapiens) (UniProt Q9NYA1). The conditions noted are these: at 1 µM.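 Note: mean SPHK1 inhibition value reported from the GSK PKIS kinase panel screen.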
Experiment [2] concerns the target T1, Sphingosine kinase 2 (Homo sapiens) (UniProt Q9NRA0).
T1 sequence (whole entry): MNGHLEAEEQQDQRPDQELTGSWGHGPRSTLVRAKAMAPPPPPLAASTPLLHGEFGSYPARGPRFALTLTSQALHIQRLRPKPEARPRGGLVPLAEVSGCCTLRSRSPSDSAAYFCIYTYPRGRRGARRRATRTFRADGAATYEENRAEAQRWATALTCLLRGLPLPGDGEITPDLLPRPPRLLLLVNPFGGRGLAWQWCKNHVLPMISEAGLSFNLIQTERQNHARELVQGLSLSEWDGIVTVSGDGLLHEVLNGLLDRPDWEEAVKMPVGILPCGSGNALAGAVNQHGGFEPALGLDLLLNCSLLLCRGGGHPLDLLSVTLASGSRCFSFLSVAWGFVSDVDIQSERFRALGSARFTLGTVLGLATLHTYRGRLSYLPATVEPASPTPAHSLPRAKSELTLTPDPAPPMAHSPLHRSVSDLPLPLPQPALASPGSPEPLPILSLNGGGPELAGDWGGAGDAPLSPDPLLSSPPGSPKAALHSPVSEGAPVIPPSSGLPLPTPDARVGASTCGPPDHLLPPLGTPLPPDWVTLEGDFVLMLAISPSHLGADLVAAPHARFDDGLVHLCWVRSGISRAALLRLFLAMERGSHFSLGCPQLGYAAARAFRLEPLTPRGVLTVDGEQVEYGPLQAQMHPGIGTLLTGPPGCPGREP
The conditions noted are these: at 0.1 µM.

In experiment [3] the target is T1, Sphingosine kinase 2 (Homo sapiens). The conditions noted are these: at 1 µM.
The target of experiment [4] is Casein kinase II subunit alpha (Homo sapiens) (UniProt P68400). The conditions noted are these: at 0.1 µM.
Chain of Casein kinase II subunit alpha (Homo sapiens) (P68400 whole entry, looked up): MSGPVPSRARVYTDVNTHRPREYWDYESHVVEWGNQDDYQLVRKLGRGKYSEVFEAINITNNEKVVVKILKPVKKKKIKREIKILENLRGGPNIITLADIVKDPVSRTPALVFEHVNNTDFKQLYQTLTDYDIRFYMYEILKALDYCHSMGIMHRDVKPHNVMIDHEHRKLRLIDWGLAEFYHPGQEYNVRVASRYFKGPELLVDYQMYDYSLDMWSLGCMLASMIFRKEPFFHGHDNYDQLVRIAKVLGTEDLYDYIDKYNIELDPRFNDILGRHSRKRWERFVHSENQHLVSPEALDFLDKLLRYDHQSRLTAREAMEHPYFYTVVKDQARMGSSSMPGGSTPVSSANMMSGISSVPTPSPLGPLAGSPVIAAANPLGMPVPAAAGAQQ
The target is the same in experiment [5]. The conditions noted are these: at 1 µM.
For experiment [6], the target named is T2, Inhibitor of nuclear factor kappa-B kinase subunit alpha (Homo sapiens) (UniProt O15111).
T2 sequence (whole entry): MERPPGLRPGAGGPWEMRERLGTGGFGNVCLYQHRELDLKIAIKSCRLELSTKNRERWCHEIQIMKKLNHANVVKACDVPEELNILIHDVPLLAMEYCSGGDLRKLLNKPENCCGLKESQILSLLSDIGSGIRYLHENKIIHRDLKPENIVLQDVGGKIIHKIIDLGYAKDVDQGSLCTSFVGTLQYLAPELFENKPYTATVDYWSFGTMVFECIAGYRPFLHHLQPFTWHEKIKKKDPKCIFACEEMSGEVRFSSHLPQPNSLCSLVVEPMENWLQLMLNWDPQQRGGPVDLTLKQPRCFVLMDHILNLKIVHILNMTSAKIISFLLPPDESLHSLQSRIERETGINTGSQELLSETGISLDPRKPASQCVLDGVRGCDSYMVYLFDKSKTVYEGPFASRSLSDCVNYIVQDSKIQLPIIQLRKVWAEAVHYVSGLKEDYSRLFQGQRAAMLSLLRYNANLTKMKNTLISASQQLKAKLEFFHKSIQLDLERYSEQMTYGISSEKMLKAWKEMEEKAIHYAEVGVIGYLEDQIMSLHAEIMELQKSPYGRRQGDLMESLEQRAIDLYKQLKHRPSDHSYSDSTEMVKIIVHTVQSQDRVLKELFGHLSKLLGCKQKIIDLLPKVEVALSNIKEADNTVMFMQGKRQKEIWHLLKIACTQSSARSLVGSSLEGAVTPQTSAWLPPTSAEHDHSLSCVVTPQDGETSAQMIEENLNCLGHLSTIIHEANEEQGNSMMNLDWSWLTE
The conditions noted are these: at 0.1 µM.

The target of experiment [7] is T2, Inhibitor of nuclear factor kappa-B kinase subunit alpha (Homo sapiens). The conditions noted are these: at 1 µM.
Experiment [8] concerns the target T3, Inhibitor of nuclear factor kappa-B kinase subunit beta (Homo sapiens) (UniProt O14920).
T3 sequence (whole entry): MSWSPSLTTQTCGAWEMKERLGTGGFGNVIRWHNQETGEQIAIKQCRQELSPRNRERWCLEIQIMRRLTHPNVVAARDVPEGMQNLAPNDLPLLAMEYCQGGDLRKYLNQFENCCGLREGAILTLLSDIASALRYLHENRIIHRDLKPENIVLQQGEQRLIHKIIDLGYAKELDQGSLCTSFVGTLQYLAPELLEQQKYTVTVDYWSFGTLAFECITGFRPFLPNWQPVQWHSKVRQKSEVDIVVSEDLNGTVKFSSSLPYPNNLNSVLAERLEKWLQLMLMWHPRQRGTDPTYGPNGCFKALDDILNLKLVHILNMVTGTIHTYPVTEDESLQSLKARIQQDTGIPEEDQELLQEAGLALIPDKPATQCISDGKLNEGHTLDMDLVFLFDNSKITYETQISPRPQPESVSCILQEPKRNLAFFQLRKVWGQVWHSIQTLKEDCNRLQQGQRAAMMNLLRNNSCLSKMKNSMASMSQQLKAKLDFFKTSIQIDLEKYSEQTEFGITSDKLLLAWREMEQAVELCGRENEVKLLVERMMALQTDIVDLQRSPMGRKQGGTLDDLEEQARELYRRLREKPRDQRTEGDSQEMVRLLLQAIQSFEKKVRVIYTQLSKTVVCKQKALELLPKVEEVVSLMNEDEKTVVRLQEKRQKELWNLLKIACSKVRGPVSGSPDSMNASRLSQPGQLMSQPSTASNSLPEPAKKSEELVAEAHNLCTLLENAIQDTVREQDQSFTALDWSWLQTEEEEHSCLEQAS
The conditions noted are these: at 0.1 µM.

In experiment [9] the target is T3, Inhibitor of nuclear factor kappa-B kinase subunit beta (Homo sapiens). The conditions noted are these: at 1 µM.
Experiment [10] deals with T4, Inhibitor of nuclear factor kappa-B kinase subunit epsilon (Homo sapiens) (UniProt Q14164).
T4 sequence (whole entry): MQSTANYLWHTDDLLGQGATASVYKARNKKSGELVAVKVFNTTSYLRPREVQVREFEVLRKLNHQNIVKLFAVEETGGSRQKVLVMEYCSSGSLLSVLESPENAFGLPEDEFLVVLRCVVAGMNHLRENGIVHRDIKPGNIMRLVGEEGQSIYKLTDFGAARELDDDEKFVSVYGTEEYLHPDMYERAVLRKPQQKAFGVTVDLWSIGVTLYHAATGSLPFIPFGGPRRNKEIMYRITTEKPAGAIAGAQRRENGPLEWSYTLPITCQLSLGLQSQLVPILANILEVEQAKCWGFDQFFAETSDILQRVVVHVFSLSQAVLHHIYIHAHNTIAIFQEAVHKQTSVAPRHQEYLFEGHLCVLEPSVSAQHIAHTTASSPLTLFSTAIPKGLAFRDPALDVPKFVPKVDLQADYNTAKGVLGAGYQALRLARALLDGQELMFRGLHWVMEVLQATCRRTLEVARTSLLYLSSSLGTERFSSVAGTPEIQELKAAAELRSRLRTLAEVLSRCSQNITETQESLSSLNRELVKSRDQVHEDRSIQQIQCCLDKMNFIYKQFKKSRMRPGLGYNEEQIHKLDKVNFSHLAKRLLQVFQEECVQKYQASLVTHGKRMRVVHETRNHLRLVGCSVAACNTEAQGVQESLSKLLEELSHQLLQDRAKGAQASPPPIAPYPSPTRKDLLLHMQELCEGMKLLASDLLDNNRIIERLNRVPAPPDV
The conditions noted are these: at 0.1 µM.

Experiment [11] has as its target T4, Inhibitor of nuclear factor kappa-B kinase subunit epsilon (Homo sapiens). The conditions noted are these: at 1 µM.
The target in experiment [12] is T5, Serine/threonine-protein kinase Nek1 (Homo sapiens) (UniProt Q96PY6).
T5 sequence (whole entry): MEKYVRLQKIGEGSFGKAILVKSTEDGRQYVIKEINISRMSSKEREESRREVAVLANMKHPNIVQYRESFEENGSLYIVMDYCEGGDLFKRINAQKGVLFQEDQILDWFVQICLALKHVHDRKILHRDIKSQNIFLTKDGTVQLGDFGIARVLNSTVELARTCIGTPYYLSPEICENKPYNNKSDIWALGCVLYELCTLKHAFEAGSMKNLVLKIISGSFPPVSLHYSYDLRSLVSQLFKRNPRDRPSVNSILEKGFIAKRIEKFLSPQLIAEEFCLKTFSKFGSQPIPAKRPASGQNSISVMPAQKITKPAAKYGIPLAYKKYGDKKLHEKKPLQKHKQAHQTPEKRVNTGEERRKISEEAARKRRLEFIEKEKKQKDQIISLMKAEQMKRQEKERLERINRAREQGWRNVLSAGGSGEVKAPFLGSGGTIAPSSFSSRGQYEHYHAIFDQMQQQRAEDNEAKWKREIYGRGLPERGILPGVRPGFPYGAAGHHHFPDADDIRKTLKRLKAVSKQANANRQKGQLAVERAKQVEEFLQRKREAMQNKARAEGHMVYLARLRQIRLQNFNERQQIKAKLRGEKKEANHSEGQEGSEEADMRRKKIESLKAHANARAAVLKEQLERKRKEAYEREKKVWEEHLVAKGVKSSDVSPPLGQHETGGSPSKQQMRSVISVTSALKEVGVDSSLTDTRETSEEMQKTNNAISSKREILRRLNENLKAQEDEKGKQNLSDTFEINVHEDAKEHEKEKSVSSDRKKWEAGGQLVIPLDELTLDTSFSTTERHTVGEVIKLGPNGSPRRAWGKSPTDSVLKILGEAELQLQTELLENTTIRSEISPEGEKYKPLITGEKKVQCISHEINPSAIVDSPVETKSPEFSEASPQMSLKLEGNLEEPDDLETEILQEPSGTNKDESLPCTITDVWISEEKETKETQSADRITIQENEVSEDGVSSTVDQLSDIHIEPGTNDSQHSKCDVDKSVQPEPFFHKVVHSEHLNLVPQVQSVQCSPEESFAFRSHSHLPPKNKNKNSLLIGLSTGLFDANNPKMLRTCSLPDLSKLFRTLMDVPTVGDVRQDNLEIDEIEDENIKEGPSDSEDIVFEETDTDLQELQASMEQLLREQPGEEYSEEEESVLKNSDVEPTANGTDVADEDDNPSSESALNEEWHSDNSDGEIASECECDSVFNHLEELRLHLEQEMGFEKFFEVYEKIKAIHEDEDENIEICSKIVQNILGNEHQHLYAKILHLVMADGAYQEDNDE
The conditions noted are these: at 0.1 µM.

Experiment [13] concerns the target T5, Serine/threonine-protein kinase Nek1 (Homo sapiens). The conditions noted are these: at 1 µM.
Experiment [14] addresses T6, Serine/threonine-protein kinase Nek2 (Homo sapiens) (UniProt P51955).
T6 sequence (whole entry): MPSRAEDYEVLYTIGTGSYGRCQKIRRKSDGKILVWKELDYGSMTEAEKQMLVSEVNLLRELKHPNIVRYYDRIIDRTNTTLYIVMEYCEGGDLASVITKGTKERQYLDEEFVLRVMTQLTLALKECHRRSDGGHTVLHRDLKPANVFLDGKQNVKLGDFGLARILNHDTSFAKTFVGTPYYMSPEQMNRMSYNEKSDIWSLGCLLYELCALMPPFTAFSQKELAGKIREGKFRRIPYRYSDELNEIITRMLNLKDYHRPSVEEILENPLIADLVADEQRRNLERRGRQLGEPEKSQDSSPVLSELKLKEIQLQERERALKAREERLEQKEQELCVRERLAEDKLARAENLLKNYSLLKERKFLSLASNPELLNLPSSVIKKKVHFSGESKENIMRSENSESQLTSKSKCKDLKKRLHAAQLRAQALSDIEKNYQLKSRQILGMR
The conditions noted are these: at 0.1 µM.

In experiment [15] the target is T6, Serine/threonine-protein kinase Nek2 (Homo sapiens). The conditions noted are these: at 1 µM.
Experiment [16] deals with Serine/threonine-protein kinase Nek6 (Homo sapiens) (UniProt Q9HC98). The conditions noted are these: at 0.1 µM.
Chain of Serine/threonine-protein kinase Nek6 (Homo sapiens) (Q9HC98 whole entry): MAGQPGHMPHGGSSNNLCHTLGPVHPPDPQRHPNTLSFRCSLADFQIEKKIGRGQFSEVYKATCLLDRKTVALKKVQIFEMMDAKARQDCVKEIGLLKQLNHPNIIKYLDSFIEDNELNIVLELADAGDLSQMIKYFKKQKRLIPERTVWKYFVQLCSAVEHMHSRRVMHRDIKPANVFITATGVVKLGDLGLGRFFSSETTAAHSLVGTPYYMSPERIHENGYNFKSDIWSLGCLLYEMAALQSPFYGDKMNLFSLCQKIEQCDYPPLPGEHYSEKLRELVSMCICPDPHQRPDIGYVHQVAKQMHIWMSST
Experiment [17] has the same target. The conditions noted are these: at 1 µM.
Experiment [18] has as its target Serine/threonine-protein kinase Nek7 (Homo sapiens) (UniProt Q8TDX7). The conditions noted are these: at 0.1 µM.
For experiment [19] the target is unchanged. The conditions noted are these: at 1 µM.
Experiment [20] addresses T7, Serine/threonine-protein kinase Nek9 (Homo sapiens) (UniProt Q8TD19).
T7 sequence (whole entry): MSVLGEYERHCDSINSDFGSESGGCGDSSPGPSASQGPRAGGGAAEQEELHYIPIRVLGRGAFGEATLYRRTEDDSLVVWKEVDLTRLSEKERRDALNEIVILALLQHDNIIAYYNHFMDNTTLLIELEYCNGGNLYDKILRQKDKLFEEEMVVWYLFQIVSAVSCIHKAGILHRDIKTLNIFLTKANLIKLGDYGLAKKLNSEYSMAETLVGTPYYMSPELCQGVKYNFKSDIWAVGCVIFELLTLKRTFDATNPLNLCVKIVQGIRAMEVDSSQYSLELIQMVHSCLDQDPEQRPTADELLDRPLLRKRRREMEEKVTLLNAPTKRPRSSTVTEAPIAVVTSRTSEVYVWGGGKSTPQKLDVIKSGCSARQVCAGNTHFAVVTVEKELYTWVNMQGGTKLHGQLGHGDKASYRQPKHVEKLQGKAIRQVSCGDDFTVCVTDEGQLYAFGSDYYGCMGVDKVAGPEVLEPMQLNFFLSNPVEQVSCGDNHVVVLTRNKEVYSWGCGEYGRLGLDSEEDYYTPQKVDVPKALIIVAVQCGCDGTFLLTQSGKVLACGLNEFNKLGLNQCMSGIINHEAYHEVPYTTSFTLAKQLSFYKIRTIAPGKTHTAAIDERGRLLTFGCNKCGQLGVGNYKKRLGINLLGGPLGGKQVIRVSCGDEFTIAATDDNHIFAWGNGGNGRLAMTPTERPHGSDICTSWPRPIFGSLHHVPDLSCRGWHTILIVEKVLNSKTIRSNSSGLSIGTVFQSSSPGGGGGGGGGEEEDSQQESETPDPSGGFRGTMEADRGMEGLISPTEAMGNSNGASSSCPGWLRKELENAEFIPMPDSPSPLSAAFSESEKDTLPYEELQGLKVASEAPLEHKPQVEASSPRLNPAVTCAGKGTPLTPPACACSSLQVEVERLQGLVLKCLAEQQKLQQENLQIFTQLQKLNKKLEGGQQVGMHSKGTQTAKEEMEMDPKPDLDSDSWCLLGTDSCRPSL
The conditions noted are these: at 0.1 µM.

For orientation: inhibition means the drop in the measured response relative to a control, in per cent.

Chain of Serine/threonine-protein kinase Nek7 (Homo sapiens) (Q8TDX7 whole entry, looked up): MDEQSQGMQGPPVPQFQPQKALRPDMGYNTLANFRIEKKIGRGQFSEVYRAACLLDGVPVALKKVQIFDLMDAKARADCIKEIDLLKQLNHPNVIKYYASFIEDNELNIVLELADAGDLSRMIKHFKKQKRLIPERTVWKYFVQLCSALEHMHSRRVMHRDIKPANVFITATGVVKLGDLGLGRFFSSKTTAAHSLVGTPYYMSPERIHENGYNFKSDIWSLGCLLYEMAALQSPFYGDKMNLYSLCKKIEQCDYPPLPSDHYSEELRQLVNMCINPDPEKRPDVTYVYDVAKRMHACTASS
Chain of Sphingosine kinase 1 (Homo sapiens) (Q9NYA1 whole entry): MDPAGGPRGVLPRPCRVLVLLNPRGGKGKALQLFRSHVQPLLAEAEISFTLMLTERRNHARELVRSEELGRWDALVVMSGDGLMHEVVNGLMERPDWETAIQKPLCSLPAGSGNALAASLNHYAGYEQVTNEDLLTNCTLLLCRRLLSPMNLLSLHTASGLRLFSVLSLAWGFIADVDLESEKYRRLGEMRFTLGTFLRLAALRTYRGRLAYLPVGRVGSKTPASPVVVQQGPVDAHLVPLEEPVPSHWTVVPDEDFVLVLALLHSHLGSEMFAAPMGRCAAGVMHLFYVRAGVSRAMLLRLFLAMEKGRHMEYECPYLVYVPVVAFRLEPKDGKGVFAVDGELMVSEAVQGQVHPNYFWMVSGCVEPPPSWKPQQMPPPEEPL

On to `Fc1ccc(-c2ncn(C3CCNCC3)c2-c2ccnc(Oc3ccc(F)c(F)c3)n2)cc1`, for which the inhibition was -0.78% in experiment [1]; 1.4% in experiment [2]; -2.94% in experiment [3]; 1.69% in experiment [4]; 3.12% in experiment [5]; -1.24% in [6]. Moreover, the inhibition amounted to 3.68% in experiment [7]; 6.9% in experiment [8]; 5.72% in experiment [9]; 6.6% in [10]; 4.67% in experiment [11]; 2.19% in experiment [12]. The inhibition in experiment [13] was 0.52%; in experiment [14], 5.55%; in [15], 4.23%; in [16], 0.84%; in experiment [17], 2.1%; in experiment [18], 3.19%. Also, the inhibition in [19] was 6.72%; in experiment [20], 6.39%.

The values are drawn from ChEMBL document CHEMBL1961873, “Compounds: GSK PKIS; Assays: Nanosyn kinase panel” (2012).
